Assay type in all cases: functional
The target in experiment [1] is Solute carrier family 2, facilitated glucose transporter member 1 (Homo sapiens) (UniProt P11166). The experiment is described as follows: ST_JUDE_LEISH: Cytotoxicity at 2uM final concentration against transgenic Leishmania Mexicana promastigotes LmGLUT1 that are glucose transport deficient and complemented with the human glucose transporter GLUT1. Activity is measured by DNA content using SYBR green in vitro.

The target in experiment [2] is Hexose transporter 1 (Plasmodium falciparum) (UniProt O97467). The experiment is described as follows: ST_JUDE_LEISH: Cytotoxicity at 2uM final concentration against transgenic Leishmania Mexicana promastigotes LmPfHT that are glucose transport deficient and complemented with the Plasmodium falciparum hexose transporter. Activity is measured by DNA content using SYBR green in vitro.

Experiment [3] concerns the target Glucose transporter (Leishmania mexicana) (UniProt O61059). The experiment is described as follows: ST_JUDE_LEISH: Cytotoxicity at 2uM final concentration against transgenic Leishmania Mexicana promastigotes LmGT2 that are glucose transport deficient and complemented with the L. Mexicana glucose transporter 2. Activity is measured by DNA content using SYBR green in vitro.

In general, inhibition refers to the relative decrease from the control value, in per cent.

SMILES strings stand for the structures.

Chain of Solute carrier family 2, facilitated glucose transporter member 1 (Homo sapiens) (P11166 whole entry): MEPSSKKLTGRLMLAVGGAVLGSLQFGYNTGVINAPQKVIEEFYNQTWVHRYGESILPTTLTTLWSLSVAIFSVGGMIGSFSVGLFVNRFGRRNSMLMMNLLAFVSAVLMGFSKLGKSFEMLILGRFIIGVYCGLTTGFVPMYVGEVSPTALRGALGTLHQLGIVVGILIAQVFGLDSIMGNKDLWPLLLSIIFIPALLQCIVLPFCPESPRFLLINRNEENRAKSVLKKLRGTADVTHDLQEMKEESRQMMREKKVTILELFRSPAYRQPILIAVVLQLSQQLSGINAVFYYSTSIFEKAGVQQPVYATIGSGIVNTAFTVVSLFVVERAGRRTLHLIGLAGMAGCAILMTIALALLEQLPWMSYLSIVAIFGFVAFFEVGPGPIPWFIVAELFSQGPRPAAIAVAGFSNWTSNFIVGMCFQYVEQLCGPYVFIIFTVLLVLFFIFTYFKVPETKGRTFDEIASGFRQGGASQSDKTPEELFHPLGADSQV

As for `O=S(=O)(NCCN1CCCC1)c1ccc(-c2cccc(CNCc3ccsc3)c2)s1`, the inhibition was 5.4% in experiment [1], 2.42% in experiment [2] and -1.72% in experiment [3].

Turning to `CN1CCc2cc(NC(=O)c3cc4ccccc4s3)cc(-c3ccccc3)c2CC1`, the inhibition in experiment [1] was determined as 97.2%; in experiment [2], 101%; in experiment [3], 95.9%.

For the molecule `COc1ccccc1C1CCN(C2CCC(NC(=O)/C=C/c3cc(F)cc(C(F)(F)F)c3)CC2)CC1` (centres undefined), the inhibition in experiment [1] is -0.82%; in experiment [2], 0.7%; in experiment [3], 1.96%.
